{"source": "ChEMBL document CHEMBL3988442", "about": "“University of Dundee, Small-Polar-MMV Screening Library” (2021)", "note": "Screen size: about 48,000 compounds; about 13,000 (27%) showed an effect of 50% or more. The list shows a part of the results."}
{"test_system": "Wolbachia pipientis", "assay": "Anti-Wolbachia Cell-Based Screen", "assay_type": "functional", "set-up": "scale not given: in the data most compounds retested in dose-response had high values", "settings": "5 µM", "units": {"Percent Effect": "%"}}
{"smiles": "O=C(c1ccc(F)cc1Cl)N1CCn2c(nnc2C(F)(F)F)C1", "Percent Effect": -1.794}
{"smiles": "COc1c(CNCCC(=O)NC2CCCCC2)c(C(C)C)nn1C", "Percent Effect": 109.1}
{"smiles": "Cc1ccc(CN2CCC(Cc3nnc(CO)n3C)CC2)cc1C", "Percent Effect": -13.27}
{"smiles": "Cc1ccc(C)c(CN2C[C@H]3CC[C@@H]2CN(C(=O)c2cccnc2)C3)c1", "Percent Effect": 3.177}
{"smiles": "CC(C)CS(=O)(=O)Nc1ccc2c(c1)OCC(C)(C)C(=O)N2C", "Percent Effect": 141.6}
{"smiles": "Cc1c(NC(=O)NCC(C)N2CCOCC2)cccc1OC(F)F", "note": "(stereo not given)", "Percent Effect": -9.929}
{"smiles": "CCCOc1cccc(CNC(=O)CN2CCN(C)CC2C)c1", "note": "(stereo not given)", "Percent Effect": -6.684}
{"smiles": "NC(=O)C1CCN(C(=O)c2ccn(-c3ccc(F)cc3)n2)C1", "note": "(stereo not given)", "Percent Effect": -7.383}
{"smiles": "CN1CCC(c2nc3ccc(-c4cccc(F)c4)cn3n2)CC1.O=C(O)C(F)(F)F", "Percent Effect": 117.6}
{"smiles": "O=C(c1ccncc1)N1CCc2[nH]nc(Nc3ccccc3)c2C1", "Percent Effect": 110.2}
{"smiles": "CC(C)(C)C(=O)NS(=O)(=O)c1ccc(C#N)cc1C(F)(F)F", "Percent Effect": -4.514}
{"smiles": "Cc1ccc2nc(CN3CCC(O)(CN4CCCC4)CC3)cc(O)c2c1", "Percent Effect": 3.677}
{"smiles": "Cc1cccc(CS(=O)(=O)Cc2ccn(C)c(=O)c2)c1", "Percent Effect": -8.677}
{"smiles": "COc1cc(CNc2cnn(CC(F)F)c2)ccc1O", "Percent Effect": 77.84}
{"smiles": "O=C1Nc2ccccc2CN(C/C=C/c2ccccc2)C12CCNC2", "note": "(stereo not given)", "Percent Effect": 116.1}
{"smiles": "CNC(=O)CS(=O)(=O)C1CCN(S(=O)(=O)c2ccccc2Br)CC1", "Percent Effect": 9.932}
{"smiles": "CN(Cc1ccccn1)C1COC2(CCN(Cc3nccs3)CC2)C1", "note": "(stereo not given)", "Percent Effect": -7.584}
{"smiles": "CSc1nc2cc(C)n(CC(N)=O)c2c(=O)n1CC(C)C", "Percent Effect": 0.2317}
{"smiles": "Cc1cc(CSCc2ccccn2)on1", "Percent Effect": -5.175}
{"smiles": "O=C(Nc1ccc(-n2cccn2)c(F)c1)C1CCN(C(=O)C2CC2)CC1", "Percent Effect": -6.661}
{"smiles": "Fc1cnc(N2C[C@@H]3C[C@@H](c4nc(C5CC5)cs4)O[C@@H]3C2)nc1.O=C(O)C(F)(F)F", "Percent Effect": 94.12}
{"smiles": "c1ccc(-c2nc(CN3CCCC3Cn3cccn3)no2)cc1", "note": "(stereo not given)", "Percent Effect": 97.29}
{"smiles": "O=C(O)C(F)(F)F.O=C(c1cnccn1)N1CCOCC2(CCN(C3CCOCC3)C2)C1", "note": "(stereo not given)", "Percent Effect": 8.846}
{"smiles": "O=C(NCCC(O)c1ccco1)c1ccco1", "note": "(stereo not given)", "Percent Effect": -7.433}
{"smiles": "Cc1nn(CC(C)C)c(N(C)C)c1CNCc1cccc2c1OCO2", "Percent Effect": 0.06204}
{"smiles": "CN(C(=O)CN1CCc2nn(C)c(=O)cc2C1)c1nccs1", "Percent Effect": -17.97}
{"smiles": "O=C(Cc1ccccc1Cl)N1CCCC(n2cncn2)C1", "note": "(stereo not given)", "Percent Effect": -8.361}
{"smiles": "CS(=O)(=O)N1CCc2ccc(C(=O)N3CCn4ncnc4C3)cc21", "Percent Effect": 111.8}
{"smiles": "O=C1CO[C@H]2CN(Cc3ccc(F)c(F)c3)C[C@H]2N1", "Percent Effect": -16.97}
{"smiles": "O=C(CN(Cc1cccs1)c1ccc(F)cc1)NC1CCOCC1", "Percent Effect": -0.05044}
{"smiles": "CCN(Cc1ccc(C#N)cc1F)C(=O)CN(C)CC(N)=O", "Percent Effect": -8.702}
{"smiles": "Cc1ccc(C(=O)N2CCC3(CCC(=O)N(CCN(C)C)C3)CC2)nc1", "Percent Effect": 13.38}
{"smiles": "O=C(CCn1cncn1)N1CCCC(CO)(CCCc2ccccc2)C1", "note": "(stereo not given)", "Percent Effect": 16.2}
{"smiles": "CCN1CCC2(CN(C(=O)N(C)C)CC23CCN(CC2CC2)CC3)C1=O.O=C(O)C(F)(F)F", "note": "(stereo not given)", "Percent Effect": -42.34}
{"smiles": "CCc1nccn1C1CCCN(C(=O)c2cccc3c2OCO3)C1", "note": "(stereo not given)", "Percent Effect": 115.7}
{"smiles": "COc1cccc(CN2CCCCCC2c2cccs2)c1O", "note": "(stereo not given)", "Percent Effect": -12.69}
{"smiles": "Oc1cc(CC2COCCN(CC3(O)CCOCC3)C2)ncn1", "note": "(stereo not given)", "Percent Effect": 130}
{"smiles": "c1cc(CNCC2Cn3nncc3CO2)ccn1", "note": "(stereo not given)", "Percent Effect": 7.838}
{"smiles": "COc1cc(C(C#N)NC(=O)CC2=CCCCC2)cc(OC)c1OC", "note": "(stereo not given)", "Percent Effect": -9.8}
{"smiles": "O=C(C1CC(=O)N(C2CC2)C1)N1CCC(Oc2ccccc2Cl)CC1", "note": "(stereo not given)", "Percent Effect": 2.803}
{"smiles": "CCCOC1CCCN(C(=O)c2ccc(S(N)(=O)=O)cc2)C1", "note": "(stereo not given)", "Percent Effect": 2.275}
{"smiles": "COc1cccc(Cl)c1C(C(=O)O)N(C)Cc1nnc(C)o1", "note": "(stereo not given)", "Percent Effect": 7.233}
{"smiles": "NC1(C(=O)NCC2CCCN(Cc3cccc4nonc34)C2)CCC1", "note": "(stereo not given)", "Percent Effect": -1.452}
{"smiles": "COc1ccc(CNC(c2cccc(F)c2)c2cnn(C)c2)cc1", "note": "(stereo not given)", "Percent Effect": 4.131}
{"smiles": "CN(CCCOc1ccc(F)cc1)Cc1nc2c(cnn2C)c(=O)[nH]1", "Percent Effect": -3.245}
{"smiles": "O=C(c1cccnc1SCc1ccccc1)N1CC[C@@H](O)C1", "Percent Effect": 159.2}
{"smiles": "CCn1nnc2c1C(COCCN(C)C)CN(S(C)(=O)=O)C2.O=C(O)C(F)(F)F", "note": "(stereo not given)", "Percent Effect": -1.029}
{"smiles": "COc1ccccc1OCCNS(=O)(=O)N1CCOCC1", "Percent Effect": 86}
{"smiles": "CC1CN(C(=O)c2cscn2)c2ccccc2S1", "note": "(stereo not given)", "Percent Effect": -14.12}
{"smiles": "O=C(NCC(F)(F)F)C1CSCN1S(=O)(=O)c1ccc(F)cc1", "note": "(stereo not given)", "Percent Effect": 3.931}
{"smiles": "Cc1csc([C@@H]2C[C@H]3CN(c4ncc(F)cn4)C[C@H]3O2)n1.O=C(O)C(F)(F)F", "Percent Effect": 98.65}
{"smiles": "COCc1nnc(NC(=O)CN2C(=O)c3ccccc3NC2C(C)C)s1", "note": "(stereo not given)", "Percent Effect": 107.7}
{"smiles": "COCCN(Cc1ccccc1)c1cc(C)ncn1", "Percent Effect": -9.961}
{"smiles": "O=C(CC1CCc2ccccc21)NCCSc1cnn[nH]1", "note": "(stereo not given)", "Percent Effect": -1.678}
{"smiles": "CN(Cc1ccccc1F)C(=O)c1cc(Cl)c[nH]1", "Percent Effect": 92.86}
